In all, about 320,000 compounds went through this assay and about 1,300 (0.41%) were called active. Roughly 3% stayed inconclusive and do not appear here. No rule for the calls is given here. Only a sample is shown. Results with a measured potency or affinity are listed apart.
Assay: growth inhibition of non-replicating M. tuberculosis (AID 488890);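 also: plate controls were DMSO cells for no effect and high antibiotic wells for full effect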
Details: Mycobacterium tuberculosis non-replicating, at 25 µM, stronger effect = higher value

Row | SMILES | inhibition
1 | O=C(COC(=O)/C=C/c1ccco1)NCc1ccc(Cl)cc1 | 44.8%
2 | COc1ccccc1C(=O)OCCN=C1NS(=O)(=O)c2ccccc21 | 3.36%
3 | O=C(N/N=C/C(Br)=C/c1ccccc1)c1cccnc1 | 56.4%
4 | CC(/C=N/NC(=O)c1ccncc1)=C\c1ccccc1 | 56.6%
5 | O=c1oc(-c2cccc([N+](=O)[O-])c2)nc2ccccc12 | 67.8%
6 | CCOc1ccc(-c2cc(C(=O)O)c3ccccc3n2)cc1 | 0.34%
7 | COc1ccc(-n2c(/C=C/c3ccc(O)cc3)nc3ccccc3c2=O)cc1 | 20.1%
8 | Cc1ccc2nc(-c3ccccc3)oc(=O)c2c1 | 76.6%
9 | CCOc1ccc(-c2nnc(-c3ccccc3)o2)cc1 | 78.4%
10 | COc1ccc(-c2csc3nc(-c4ccc(C)cc4)oc(=O)c23)cc1OC | 2%
11 | COc1ccc(/C=C/c2cc(C(=O)O)c3ccccc3n2)cc1 | 3.28%
12 | O=[N+]([O-])c1ccc(C=Nc2cccc3ccccc23)s1 | 68.5%
13 | O=S(=O)(Cc1ccccc1)N1CCCc2ccccc21 | 28.1%
14 | Cc1[nH]c2ccc(C(=O)NCCCN(C)C3CCCCC3)cc2c1C | 7.44%
15 | Cc1sc2nc(SCC(=O)NCCOCCO)n(C)c(=O)c2c1C | -0.17%
16 | Cc1ccc(C(=O)NCC(=O)OCn2nnc3ccccc3c2=O)cc1 | 4.09%
17 | Cc1nn(Cc2ccccc2)c2c1C(c1ccc(Cl)cc1)C(C#N)=C(N)O2 (stereo not given) | 11.4%
18 | COC(=O)c1sccc1NC(=O)c1c(-c2ccccc2)noc1C | 27.9%
19 | CC1CC(=O)Nc2ccccc2N1C(=O)CN1CCN(C=O)CC1 (stereo not given) | 4.41%
20 | c1ccc(C2C3=C(Nc4ncnn42)c2ccccc2CCC3)cc1 (stereo not given) | 9.65%
21 | CCCC(=O)C1=C(O)C(C(=O)OC)C(C)(C)CC1=NC(C)C (stereo not given) | -5.24%
22 | CC(C)(C)c1ccc(-n2ncc3c2CCCC3NC(=O)CCN2CCCO2)cc1 (stereo not given) | 19.6%
23 | COc1cc(OC)cc(-c2cc3ccccc3c(=O)o2)c1 | 9.55%
24 | O=c1oc(-c2ccco2)nc2ccccc12 | 28.8%

Row | SMILES | inhibition
25 | Cc1c2cnn(CC(=O)Nc3c(F)c(F)cc(F)c3F)c(=O)c2c(C)n1Cc1ccccc1F | 0.29%
26 | CN(C)C(CNC(=O)CCOc1ccccc1)c1ccco1 (stereo not given) | 13.7%
27 | Fc1ccccc1CSc1nc2ncccc2[nH]1 | 23.3%
28 | Cc1cc(=O)[nH]c(SC/C=C/c2ccccc2)n1 | 69.8%
29 | Cn1c(C(=O)N[C@@H](Cc2ccccc2)C(=O)O)cc2cc(F)ccc21 | -8.03%
30 | Cc1ccc(N2C(=O)NC(NC(=O)C(C)(C)C)(C(F)(F)F)C2=O)cc1C (stereo not given) | -24.4%
31 | Cc1cc(C)n(-c2nc(SCC(=O)O)c3c4c(sc3n2)COC(C)(C)C4)n1 | 78.8%
32 | Cc1cc(C)n(-c2nc(NCC(C)O)c3c4c(sc3n2)CCCC4)n1 (stereo not given) | 79.3%
33 | Cc1cc(C)n(-c2nc(NCCCN(C)C)c3c4c(sc3n2)CCCC4)n1 | 75.9%
34 | Cc1cc(C)n(-c2nc(SCCN(C)C)c3c4c(sc3n2)COC(C)(C)C4)n1 | 65.5%
35 | O=C1CCCN1CC(O)CS(=O)(=O)Cc1ccccc1 (stereo not given) | -12.3%
36 | COc1ccc(C2C(C(C)=O)=C(C)Nc3ncnn32)c(OC)c1OC (stereo not given) | -4.13%
37 | Cc1cccn2c(NC(=O)c3cccs3)c(-c3ccccc3)nc12 | -0.63%
38 | Cc1nnc(-c2ccccc2)nc1N(C)C | 21.8%
39 | c1ccc(-c2nnc(-c3ccccn3)c(-c3ccccn3)n2)nc1 | 10.5%
40 | COc1cc(CNc2ccc3[nH]c(=O)[nH]c3c2)ccc1OCc1ccc(Cl)cc1 | 32.9%
41 | CCc1ccc(C(=O)COC(=O)CNC(=O)c2ccc(Br)o2)cc1 | 43.3%
42 | CC(=O)c1ccc(OC(=O)c2ccc(Br)o2)cc1 | 79.1%
43 | Cc1ccc(CC(=O)N2CCN(C)CC2)cc1 | -6.84%
44 | Cc1ccccc1-c1cnn(-c2cccc([N+](=O)[O-])c2)c1N | 14.7%
45 | CNc1c([N+](=O)[O-])cnn1-c1ccccc1Cl | 10.6%
46 | O=C(CSc1n[nH]c(=O)n1-c1cccnc1)Nc1ccccc1Cl | -0.8%
47 | O=C(Nc1ccccc1N1CCOCC1)C1=NN(c2c(F)c(F)cc(F)c2F)C(=O)CC1 | -3.73%
48 | O=C(Nc1nccs1)c1ccc(Cl)c([N+](=O)[O-])c1 | -5.17%

Row | SMILES | inhibition
49 | N#Cc1ccsc1NC(=O)c1cccc([N+](=O)[O-])c1 | 2.42%
50 | COC(=O)c1ccccc1S(=O)(=O)N1CCC(C(=O)NCC2CCCO2)CC1 (stereo not given) | -9.14%
51 | CN(C(=O)COC(=O)c1ccc(Cl)cc1N)C1CCCCC1 | 24.6%
52 | CN(C(=O)COC(=O)c1cc(NS(=O)(=O)c2cc([N+](=O)[O-])ccc2Cl)ccc1O)C1CCCCC1 | 35.1%
53 | CCN(CC)c1ccc(-c2nnc(SCC(=O)Nc3ccccc3C#N)n2-c2ccccc2)cc1 | 41%
54 | CC1(C)CC(=O)C2=C(C1)OC(N)=C(C#N)C2c1ccccc1 (stereo not given) | 24.7%
55 | CC1(C)CC(=O)C2=C(C1)OC(N)=C(C#N)C2Cc1ccccc1 (stereo not given) | 25%
56 | Cc1cc2oc(=O)cc(CN3CCc4ccccc43)c2cc1Cl | -0.24%
57 | COc1ccc(CCn2c(N)cc(=O)[nH]c2=S)cc1OC | 10.4%
58 | CCOc1ccc(CCNC(=O)CCn2nc(C)c3c(C)n(-c4ccccc4)nc3c2=O)cc1 | -11.8%
59 | O=C(OCc1cncs1)c1ccccc1Cl | 32.7%
60 | O=C(OCc1cnc(Cl)s1)c1ccccc1Cl | 56.8%
61 | CCOC(=O)CSc1nnc(CNC(=O)c2cccs2)n1-c1cccc(C)c1 | 33%
62 | C[C@@H]1CCCCCCCCC(=O)OCCN(C(=O)OC(C)(C)C)[C@H](C)CCCCCCCCC(=O)OCCN(C(=O)OC(C)(C)C)[C@H](C)CCCCCCCCC(=O)OCCN(C(=O)OC(C)(C)C)[C@H](C)CCCCCCCCC(=O)OCCN1C(=O)OC(C)(C)C | -3.81%
63 | Clc1ccc(CSc2nnc(-c3cccnc3)o2)cc1 | 47.9%
64 | Brc1ccc(CSc2nnc(-c3cccnc3)o2)cc1 | -15.4%
65 | O=[N+]([O-])c1ccc(CSc2nnc(-c3cnccn3)o2)cc1 | 66.9%
66 | O=[N+]([O-])c1cccc(-c2nnc(SCc3cccnc3)o2)c1 | 43.9%
67 | Cc1cc(C(=O)Nc2ccccc2C)on1 | -6.92%
68 | CCCC(=O)Nc1ccc(C(=O)/C=C/c2ccc(SC)cc2)cc1 | 42.6%
69 | COc1cc2c(cc1OC)C(c1cc3cccc(C)c3[nH]c1=O)N(C(=O)c1ccco1)CC2 (stereo not given) | 30.4%
70 | COc1ccc(NC(=S)NCc2ccc(F)cc2)c(OC)c1 | 14.9%
